Screening data (PubChem BioAssay)
The sample as a whole holds a higher share of hits than the screen did.
nsP2pro primary – CHIKV nsP2 protease inhibition, primary qHTS | Potency, µM (titrated, usually from 24.9 µM), for inactives: top-dose activity change, negative = inhibition, hits mostly inhibitors | Q8JUX6 | FRET peptide cleavage, nsP2pro, fluorescence 1 h | actives 1.1% (n = 31,000) | AID 1964107; further: nearly all actives have a fitted effect of over 60% in size
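Enzyme 150 nM, substrate 2.5 uM (both final); Tris-HCl 10 mM pH 8.0 + 0.01% Tween 20; cpd up to 25 uM, 7 pts; 15 min preinc., 1 h RT; fluorescence ex 525/em 598.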
CHIKV nsP2 cell – secondary cell-based test for CHIKV nsP2 protease inhibitors | shares compounds with nsP2pro primary | cell-based CHIKV nsP2 protease reporter assay | Potency, µM (highest dose often 51.1 µM), without a hit: top-dose activity change, negative = inhibition, usual class: inhibitors | actives 10% (n = 450); further: nearly all actives have a fitted effect of over 70% in size
NSP2 full ctr – full-length CHIKV NSP2 protease inhibition, selectivity. Potency, µM (series often up to 50.7 µM), for the others: top-dose activity change, negative = inhibition, hits mostly inhibitors. AID 1964101. Full-length CHIKV NSP2 protease enzymatic counterscreen. actives 39% (n = 410). shares compounds with nsP2pro primary; further: nearly all actives have a fitted effect of over 65% in size
Furin counter – inhibits human furin in a CHIKV nsP2 protease selectivity counterscreen; shares compounds with nsP2pro primary; Recombinant human furin enzymatic counterscreen, fluorogenic substrate; Potency, µM (doses to about 50.6 µM), inactives show at the highest dose activity change, negative = inhibition, usual class: inhibitors; actives 6% (n = 410); AID 1964102
Target sequence (P09958 whole entry, looked up): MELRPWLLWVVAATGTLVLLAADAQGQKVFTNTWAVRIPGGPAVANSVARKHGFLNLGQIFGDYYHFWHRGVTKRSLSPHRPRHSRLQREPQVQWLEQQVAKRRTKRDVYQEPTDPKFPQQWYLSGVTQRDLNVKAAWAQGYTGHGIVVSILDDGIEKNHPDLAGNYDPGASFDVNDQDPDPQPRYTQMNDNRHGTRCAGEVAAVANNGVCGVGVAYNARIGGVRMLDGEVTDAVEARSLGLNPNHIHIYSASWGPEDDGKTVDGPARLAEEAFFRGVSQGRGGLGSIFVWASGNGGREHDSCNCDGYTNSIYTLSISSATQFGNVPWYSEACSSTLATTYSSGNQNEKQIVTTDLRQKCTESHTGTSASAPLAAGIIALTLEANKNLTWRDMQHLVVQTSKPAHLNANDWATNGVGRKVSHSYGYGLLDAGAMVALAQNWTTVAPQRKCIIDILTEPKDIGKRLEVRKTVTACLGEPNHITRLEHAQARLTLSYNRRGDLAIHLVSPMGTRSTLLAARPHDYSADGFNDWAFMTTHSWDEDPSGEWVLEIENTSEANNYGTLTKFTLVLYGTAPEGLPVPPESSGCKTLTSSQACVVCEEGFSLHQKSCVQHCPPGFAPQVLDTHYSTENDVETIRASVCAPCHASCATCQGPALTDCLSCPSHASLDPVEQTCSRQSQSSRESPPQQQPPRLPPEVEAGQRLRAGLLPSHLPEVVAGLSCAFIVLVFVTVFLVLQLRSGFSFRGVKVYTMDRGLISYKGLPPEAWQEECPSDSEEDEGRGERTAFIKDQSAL
nsP2 NS23 pep – selectivity test for CHIKV nsP2 protease inhibitors: endogenous NS2/3 peptide; shares compounds with nsP2pro primary; Purified CHIKV nsP2 protease, endogenous NS2/3 peptide cleavage; Potency, µM (series often up to 51 µM), without a hit: at the highest dose activity change, negative = inhibition, most hits filed as inhibitors; actives 34% (n = 410); AID 1964103; further: nearly all actives have a fitted effect of over 55% in size
Papain counter – inhibits papain in a CHIKV nsP2 protease selectivity counterscreen | shares compounds with nsP2pro primary | purified papain protease activity, enzymatic inhibition | Potency, µM (top dose mostly 51 µM), for inactives: at the highest dose activity change, negative = inhibition, hits mostly inhibitors | actives 5% (n = 410) | AID 1964104
nsP2pro confirm – confirmation of CHIKV nsP2 protease inhibitors; actives 43% (n = 410); AID 1964105; Potency, µM (series often up to 25.5 µM), without a hit: at the highest dose activity change, negative = inhibition, hits mostly inhibitors; shares compounds with nsP2pro primary; CHIKV nsP2 protease enzymatic activity, qHTS; further: nearly all actives have a fitted effect of over 75% in size
HCV NS3 4A cs – HCV NS3/4A protease inhibition, counterscreen; actives 20% (n = 410); HCV NS3/4A protease biochemical counterscreen; shares compounds with nsP2pro primary; Potency, µM (series often up to 50.9 µM), most hits filed as inhibitors; further: nearly all actives have a fitted effect of over 55% in size
* marks the source's active call; other numbers are inactive results; i = inactive; ? = inconclusive; [ ] = another dose, or the depositor's remark. The call rests on the fitted dose curve. On the % scale 0 is the no-effect control and ±100 the full control effect; potency means the concentration at half of the fitted maximal effect.

SMILES	nsP2pro primary	others
c1c2c(cc3c1OCO3)-c1cc3ccc4c(c3c[n+]1CC2)OCO4	?	CHIKV nsP2 cell=-6.1%;NSP2 full ctr=?;Furin counter=4.11µM*;nsP2 NS23 pep=?;Papain counter=-21.8%;nsP2pro confirm=?;HCV NS3 4A cs=i
CCOc1ccc(S(=O)(=O)N2CCN(c3ccc(Cl)c(Cl)c3)CC2)c2ccccc12	-21.6%
COc1ccc(CNc2nc(N3CCCC3CO)ncc2C(=O)NCc2ncccn2)cc1Cl (centres undefined)	0.7%
C[C@@H](OC(=O)/C=C/c1ccc(O)cc1)C1=C[C@]2(C=C[C@@H]3C(C(=O)O)=CO[C@@H](O[C@@H]4O[C@H](CO[C@@H]5O[C@H](CO)[C@@H](O)[C@H](O)[C@H]5O)[C@@H](O)[C@H](O)[C@H]4O)[C@@H]32)OC1=O	20.8%[10 µM]
O=C(Nc1ncc([S+](=O)([O-])N2CCOCC2)s1)c1cccc(Br)c1	i
C[C@@]12C[C@@H](c3ccoc3)OC(=O)C1CC[C@]1(C)[C@H]2[C@H]2C=C[C@]1(O)C(=O)O2 (some centres undefined)	5.44µM*	CHIKV nsP2 cell=-8.8%[33.5 µM];NSP2 full ctr=8.9%[33.5 µM];Furin counter=11.8%[33.5 µM];nsP2 NS23 pep=3.1%[33.5 µM];Papain counter=-13.2%[33.5 µM];nsP2pro confirm=-8.9%[16.7 µM];HCV NS3 4A cs=i
CC[C@H](C)C(=O)O[C@H]1C[C@@H](C)C=C2C=C[C@H](C)[C@H](CC[C@@H]3C[C@@H](O)CC(=O)O3)[C@H]21	-13.3%
CCCCCCCCCCCCCCCCOc1nc2ccc(C)cc2c(=O)o1	-2.3%
Cc1ccc(S(=O)(=O)Nc2cnccc2C(=O)Nc2nc(-c3ccccc3)cs2)cc1	i
O=C(c1ccc2ccccc2n1)N1C[C@@H](CO)[C@H](c2ccncc2)C1	i
CC(C)(C#Cc1ccc(-c2ccc(Cl)c3c(NS(C)(=O)=O)nn(CC(F)(F)F)c23)c([C@H](Cc2cc(F)cc(F)c2)NC(=O)Cn2nc(C(F)(F)F)c3c2C(F)(F)[C@@H]2C[C@H]32)n1)S(C)(=O)=O	-14.2%
CC1(C)S[C@@H]2[C@H](N)C(=O)N2[C@@H]1C(=O)O	1.2%[2.68 µM]
O=C(Nc1nc(-c2ccccc2)cs1)c1ccncc1NS(=O)(=O)c1ccccc1Cl	i
CN(CC(=O)N1CCC(CCOc2ccc(F)cc2)C1)S(=O)(=O)c1ccc2c(c1)oc(=O)n2C (centres undefined)	-11.1%
O=C(Nc1ccc(Cl)c(S(=O)(=O)N2CCOCC2)c1)c1ccccc1	-5.1%
CN(C)c1cccc(-c2nccc(N3CCC(C(N)=O)CC3)n2)c1	i
O=C(Cc1ccccn1)N1CCCC(C(=O)N2CCC(N3CCCC3=O)CC2)C1 (centres undefined)	-7.6%
CC(C)COC(=O)N1[C@@H](c2ccco2)[C@@H](CO)C[C@]12CCCCNC2=O	?	CHIKV nsP2 cell=2.1%;NSP2 full ctr=-14.7%;Furin counter=-10.2%;nsP2 NS23 pep=?;Papain counter=-3.6%;nsP2pro confirm=-18.4%;HCV NS3 4A cs=?
Cc1ccc(OCCn2c(CCNC(=O)c3ccccc3N)nc3ccccc32)cc1	4.47µM*	CHIKV nsP2 cell=138.1%;NSP2 full ctr=0.517µM*;Furin counter=20.6µM*;nsP2 NS23 pep=1.63µM*;Papain counter=-23.0%;nsP2pro confirm=1µM*;HCV NS3 4A cs=0.517µM*
CN(Cc1ccccc1)C(=O)CC1CCN(C(=O)Cc2ccccc2)C1 (centres undefined)	6.0%
CN(Cc1cccc(N2CCN(C(c3ccccc3)c3ccccc3)CC2)c1)[S+](C)(=O)[O-]	-9.5%
CCc1ccc(S(=O)(=O)Nc2cnccc2C(=O)Nc2nc(-c3ccccc3)cs2)cc1	i
C[C@@H]1O[C@@H](O[C@H]2[C@@H]3C=CO[C@@H](O[C@@H]4O[C@H](CO)[C@@H](O)[C@H](O)[C@H]4O)[C@@H]3[C@@]3(CO)O[C@@H]23)[C@H](OC(=O)/C=C/c2ccccc2)[C@H](O)[C@H]1O	23.2%[10 µM]
CCCOc1ccc(C(=O)N(Cc2ccc(Cl)cc2)Cc2ccco2)cc1	-14.3%
Cc1nc(N2CCC(NC(=O)c3sccc3C)CC2)cc(C(F)(F)F)n1	i
CO[C@H]1C[C@H](O[C@@H]2[C@H](C)O[C@H](O[C@@H]3/C(C)=C/C[C@@H]4C[C@@H](C[C@]5(C=C[C@H](C)[C@@H](C6CCCCC6)O5)O4)OC(=O)[C@@H]4C=C(C)C(O)[C@H]5OC/C(=C\C=C\[C@@H]3C)[C@]54O)C[C@@H]2OC)O[C@@H](C)[C@@H]1O (some centres undefined)	-11.2%
CCOC(=O)C1CCN(c2ccc(NCc3ccc(-c4ccc(C#N)cc4)o3)cc2)CC1	4.47µM*	CHIKV nsP2 cell=20.6µM*;NSP2 full ctr=?;Furin counter=-9.0%;nsP2 NS23 pep=?;Papain counter=-15.5%;nsP2pro confirm=-19.7%;HCV NS3 4A cs=3.66µM*
CN(C)C(=O)N1CCC2(CC1)CC(c1cccc(C(F)(F)F)c1)=NO2	-0.2%
O=C(Nc1ccc(Cl)c(Cl)c1)Nc1cccc(-c2ccncc2)n1	4.8%
Cc1ccnc(NC(=S)N2CCN(c3cccc(C(F)(F)F)n3)CC2)c1	3.9%
